PubChem BioAssay (NCI)
Compounds without any hit were thinned out: in the full panel of roughly 83,000, 20% have a hit.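 96-well plates, one dose, 48 hours. Percent growth reported; active if below 10.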 Activity calls are given as the source filed them.

How the values were obtained:
Assay in all cases: NCI-60 one-dose screen, 48 h (100 = growth as untreated, 0 = no growth, -100 = all killed)
Conditions in all cases: 10 µM unless noted
SR leukemia = tested on: SR leukemia
RPMI-8226 leukemia = tested on: RPMI-8226 leukemia
OVCAR-8 ovarian = tested on: OVCAR-8 ovarian
OVCAR-5 ovarian = tested on: OVCAR-5 ovarian
SK-OV-3 ovarian = tested on: SK-OV-3 ovarian
IGROV1 ovarian = tested on: IGROV1 ovarian
OVCAR-3 ovarian = tested on: OVCAR-3 ovarian
HS 578T breast = tested on: HS 578T breast
NCI/ADR-RES ovarian = tested on: NCI/ADR-RES ovarian
T-47D breast = tested on: T-47D breast
BT-549 breast = tested on: BT-549 breast
MDA-MB-435 melanoma = tested on: MDA-MB-435 melanoma
SW-620 colon = tested on: SW-620 colon
MCF7 breast = tested on: MCF7 breast
HCT-116 colon = tested on: HCT-116 colon
HCC-2998 colon = tested on: HCC-2998 colon
KM12 colon = tested on: KM12 colon

Measured: growth

O=C(CN1C(=O)S/C(=C\C(Cl)=C\c2ccccc2)C1=O)NC1C=CS(=O)(=O)C1 (stereo not drawn)
inactive: OVCAR-5 ovarian 44.2% | SK-OV-3 ovarian 98.8% | HS 578T breast 51.7% | NCI/ADR-RES ovarian 24.7% | MCF7 breast 11.1% | HCC-2998 colon 65.6% | KM12 colon 16.4%
active: SR leukemia 6.39% | RPMI-8226 leukemia 0.667% | OVCAR-8 ovarian 4.68% | IGROV1 ovarian -16.1% | OVCAR-3 ovarian -12.6% | T-47D breast 4.56% | BT-549 breast 2.33% | MDA-MB-435 melanoma -31.4% | SW-620 colon -36.4% | HCT-116 colon -62.3%

CN1CCN(Cc2ccc(NC(=O)c3cccc(C#Cc4c(N)ncc5ccc(F)cc45)c3)cc2C(F)(F)F)CC1
active: SR leukemia -24.6% | RPMI-8226 leukemia -33.6% | OVCAR-8 ovarian -51.5% | OVCAR-5 ovarian -57.7% | SK-OV-3 ovarian 6.69% | IGROV1 ovarian -42.4% | OVCAR-3 ovarian -57.4% | HS 578T breast -37.9% | NCI/ADR-RES ovarian -44.7% | MDA-MB-435 melanoma -95.9% | SW-620 colon -91.6% | MCF7 breast -80.9% | HCT-116 colon -93.1% | HCC-2998 colon -86.8% | KM12 colon -82.1%
inactive: T-47D breast 14.8% | BT-549 breast 28.5%

O=C(/C=C/c1cccs1)Nc1ncc(Cc2ccc(Cl)c(Cl)c2)s1
active: MDA-MB-435 melanoma -23.2%
inactive: SR leukemia 32.7% | RPMI-8226 leukemia 78.1% | OVCAR-8 ovarian 72.7% | OVCAR-5 ovarian 74.1% | SK-OV-3 ovarian 68.8% | IGROV1 ovarian 64.1% | OVCAR-3 ovarian 40.4% | HS 578T breast 62.4% | NCI/ADR-RES ovarian 60.3% | T-47D breast 49% | BT-549 breast 80.9% | SW-620 colon 37.5% | MCF7 breast 26.8% | HCT-116 colon 45.2% | HCC-2998 colon 53.8% | KM12 colon 22%

Cc1cnc(C(=O)NNc2nc3sc4c(c3c(=O)[nH]2)C(C)CCC4)cn1 (stereo not drawn)
inactive: SR leukemia 21.4% | RPMI-8226 leukemia 29.3% | OVCAR-8 ovarian 15.3% | OVCAR-5 ovarian 34.7% | SK-OV-3 ovarian 16.2% | IGROV1 ovarian 14.5% | OVCAR-3 ovarian 31.5% | HS 578T breast 46.8% | NCI/ADR-RES ovarian 11.7% | T-47D breast 30.4% | BT-549 breast 39.5% | SW-620 colon 35.3% | MCF7 breast 13.9% | HCT-116 colon 22.5% | HCC-2998 colon 11.1% | KM12 colon 17.5%

O=C(Nc1ncc(Cc2cccc(C(F)(F)F)c2)s1)c1ccc2c(c1)OCCO2
active: SR leukemia 6.85% | OVCAR-3 ovarian -8.1% | NCI/ADR-RES ovarian 7.71% | MDA-MB-435 melanoma 3.47%
inactive: RPMI-8226 leukemia 17.6% | OVCAR-8 ovarian 23.2% | OVCAR-5 ovarian 37.1% | SK-OV-3 ovarian 35.3% | IGROV1 ovarian 23.4% | HS 578T breast 21.4% | T-47D breast 42.5% | BT-549 breast 35.8% | SW-620 colon 37% | MCF7 breast 13.9% | HCT-116 colon 10.9% | HCC-2998 colon 20.3% | KM12 colon 11.1%

O=C(/C=C/c1ccc(F)cc1)Nc1ncc(Cc2ccc(F)cc2)s1
inactive: SR leukemia 25.2% | RPMI-8226 leukemia 44.9% | OVCAR-8 ovarian 51.9% | OVCAR-5 ovarian 62.8% | SK-OV-3 ovarian 41.4% | IGROV1 ovarian 46.8% | OVCAR-3 ovarian 12.4% | HS 578T breast 23% | NCI/ADR-RES ovarian 35.5% | T-47D breast 28% | BT-549 breast 67.3% | SW-620 colon 25.3% | MCF7 breast 17.9% | HCT-116 colon 29.4% | HCC-2998 colon 26.5% | KM12 colon 20.9%
active: MDA-MB-435 melanoma -48.2%

Cc1cc(N2CCCCC2)nc(NCc2cc(Nc3ccnc4cc(Cl)ccc34)ccc2F)n1
inactive: SK-OV-3 ovarian 72.6% | IGROV1 ovarian 10.2% | HS 578T breast 14.9% | BT-549 breast 15.5%
active: SR leukemia -21.3% | RPMI-8226 leukemia -38.9% | OVCAR-8 ovarian -15% | OVCAR-5 ovarian -42.1% | OVCAR-3 ovarian -79.5% | NCI/ADR-RES ovarian 6.86% | T-47D breast -60.6% | MDA-MB-435 melanoma -86.7% | SW-620 colon -19.2% | MCF7 breast -37.5% | HCT-116 colon -62.8% | HCC-2998 colon -16% | KM12 colon 7.38%
